Screening data deposited in PubChem by Broad Institute.
GSIS activator: primary screen for activators of insulin secretion dependent on glucose, INS-1E cells, GLuc reporter luminescence; activation, % at 16.6 µM; AID 743287; 370,000 tested, 0.61% active; INS-1E GLuc reporter insulin secretion, 2-3 h;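 active means lowest replicate activation of at least 40%, so every replicate reaches that level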
ERAP1 inh: blocks human ERAP1 aminopeptidase activity; inhibition, % at 10.7 µM; recombinant ERAP1, Leu-AMC fluorescence, 60 min; Q9NZ08; AID 652197; 340,000 tested, 0.15% active;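 active means mean replicate inhibition of at least 30%, or all replicates individually reaching that 30% level; inactive means mean below 30% and not every replicate reaching it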
PGC1a acetyl inh: lowers PGC1a acetylation signal in U2OS cells; inhibition, % at 15.6 µM; AlphaScreen anti-acetyl-lysine; with virally co-expressed GCN5 acetyltransferase; 350,000 tested, 0.17% active;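 active means every replicate shows inhibition of at least 40%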
RAD52 inh: RAD52 (human) annealing inhibition. P43351. recombinant RAD52 DNA annealing, FRET fluorescence. inhibition, % at 18.7 µM. 360,000 tested, 0.46% active. AID 651710;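 active means every replicate showing at least 50% inhibition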
RAD54 branch: blocks human RAD54 Holliday junction branch migration | FAM/BHQ fluorescence | Q92698 | 360,000 tested, 0.14% active | inhibition, % at 10.4 µM;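 active means mean normalized replicate activity at least 40 and at least half of replicates scoring 40 or more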;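 further: inhibitors cause a drop in the FAM fluorescence signal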
Target sequence (Q92698 whole entry, looked up): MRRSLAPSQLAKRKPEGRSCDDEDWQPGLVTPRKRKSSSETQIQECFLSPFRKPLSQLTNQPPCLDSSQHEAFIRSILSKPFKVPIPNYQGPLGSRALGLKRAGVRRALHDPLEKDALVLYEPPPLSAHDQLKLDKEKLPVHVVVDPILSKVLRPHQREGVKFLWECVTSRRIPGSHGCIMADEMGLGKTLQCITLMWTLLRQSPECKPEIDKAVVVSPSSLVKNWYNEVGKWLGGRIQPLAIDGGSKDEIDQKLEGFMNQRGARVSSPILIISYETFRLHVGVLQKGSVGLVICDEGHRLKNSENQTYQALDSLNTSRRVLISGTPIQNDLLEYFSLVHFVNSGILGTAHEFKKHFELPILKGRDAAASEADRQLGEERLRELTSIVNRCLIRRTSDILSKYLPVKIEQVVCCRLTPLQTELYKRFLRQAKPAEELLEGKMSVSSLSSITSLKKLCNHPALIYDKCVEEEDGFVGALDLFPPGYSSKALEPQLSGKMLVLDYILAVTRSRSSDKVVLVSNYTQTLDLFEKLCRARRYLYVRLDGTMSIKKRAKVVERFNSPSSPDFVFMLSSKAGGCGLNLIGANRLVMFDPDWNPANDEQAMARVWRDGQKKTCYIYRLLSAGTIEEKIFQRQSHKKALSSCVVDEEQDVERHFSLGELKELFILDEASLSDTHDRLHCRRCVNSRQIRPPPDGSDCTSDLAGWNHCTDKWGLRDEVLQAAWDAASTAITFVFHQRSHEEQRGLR
AF4-AF9 inh: inhibitors of human MLL-AF4/AF9 interaction; P42568; AlphaScreen, biotin-AF4 peptide binding to FLAG-AF9; inhibition, % at 10 µM; 350,000 tested, 0.47% active; AID 651704;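 active means every replicate reaching a set inhibition limit, whatever the replicate mean, cut at about 25% in these data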
Large screens that a line does not name were inactive; ! = not active in a repeat. Sampled rows, rich in hits. Any-hit rate of the full collection: about 1.4%.

C=CCn1c(SC2CCOC2=O)nc2sc(CC)cc2c1=O (stereo not drawn)	GSIS activator 59 (no result: ERAP1 inh, RAD52 inh, AF4-AF9 inh)
Nc1nc(N)c(N=O)c(Nc2cccc(Cl)c2)n1	GSIS activator 41.2 (no result: PGC1a acetyl inh, RAD54 branch)
CCC(=O)N(C)C[C@H]1Oc2ncc(C3=CCCC3)cc2C(=O)N([C@@H](C)CO)C[C@@H]1C	none
COc1ccc2c3c([nH]c2c1)[C@H](CO)N(C(=O)c1ccc(F)cc1)CC31CN(Cc2cccnc2)C1	none (no result: RAD54 branch)
Cc1ccc(-c2ccc([C@@H]3[C@@H](CO)N4CCCCN(S(=O)(=O)c5cccc(C)c5)C[C@H]34)cc2)cc1	RAD52 inh 53 (no result: GSIS activator)
O=C(C[C@H]1CC[C@H](NS(=O)(=O)c2ccc(F)cc2)[C@H](CO)O1)NC1CCC1	none
C[C@@H]1CCCCO[C@@H](CN(C)CC2CC2)[C@H](C)CN([C@@H](C)CO)C(=O)c2cc(NC(=O)Nc3ccc4c(c3)OCO4)ccc2O1	AF4-AF9 inh inconclusive
CCCCCCC1CC(=O)NC(=S)N1 (stereo not drawn)	PGC1a acetyl inh 63 (no result: RAD54 branch)
COc1ccc(NC(=O)N2CCCCN3[C@@H](CO)[C@H](c4ccc(C#Cc5ccccc5)cc4)[C@@H]3C2)cc1	RAD52 inh 69 (no result: GSIS activator)
CCN(C(=O)COC(=O)CNC(=O)C12CC3CC(CC(C3)C1)C2)C1CCS(=O)(=O)C1 (stereo not drawn)	none
COCC(=O)N1[C@H](C(=O)Nc2ccccc2)[C@@H](CO)[C@@H]2Cn3c(ccc(-c4ccccc4)c3=O)[C@@H]21	none (no result: PGC1a acetyl inh)
O=C(O)CCCC(=O)N1CCN(c2nc(-c3ccccc3)c3ccccc3n2)CC1	GSIS activator 61
CCC(=O)N[C@H]1C=C[C@H](CC(=O)NCC2CC2)O[C@H]1CO	none (no result: RAD54 branch)
O=C(C[C@H]1CC[C@@H]2[C@H](COC[C@@H](O)CN2C(=O)c2ccncc2)O1)NC1CCC1	none
CN(C)c1ccc(C2C3CCCc4ccccc4C3=NN2C)cc1 (stereo not drawn)	AF4-AF9 inh 30 (no result: RAD54 branch)
O=C(C[C@H]1CC[C@H]2[C@@H](COC[C@@H](O)CN2S(=O)(=O)c2ccc(F)cc2)O1)NCC1CCCCC1	none
Cc1ccc(S(=O)(=O)N2C[C@@H](O)COC[C@@H]3O[C@H](CC(=O)NCC4CCCCC4)CC[C@H]32)cc1	none
O=C(C[C@@H]1CC[C@@H](NC(=O)c2ccccn2)[C@@H](CO)O1)NCc1cc(F)cc(F)c1	none
CCC(=O)Nc1ccc(Cl)c(NC(=S)NC(=O)COc2ccccc2)c1	none (no result: PGC1a acetyl inh, RAD54 branch)
C[C@@H]1CN([C@@H](C)CO)C(=O)c2cc(NC(=O)Nc3ccc(C(F)(F)F)cc3)ccc2O[C@@H](C)CCCCO[C@H]1CN(C)C(=O)Nc1ccccc1	none (no result: ERAP1 inh, PGC1a acetyl inh, RAD52 inh, RAD54 branch, AF4-AF9 inh)
N#C/C(C(=O)NCCc1ccccc1)=C1/N=C(NC(=O)c2cccs2)c2ccccc21	none (no result: PGC1a acetyl inh, RAD54 branch)
C/C(=N/NC(=O)c1ccc(Br)o1)c1ccncc1	GSIS activator 66.7 (no result: ERAP1 inh, PGC1a acetyl inh, RAD52 inh, AF4-AF9 inh)
COc1ccc(C(=O)c2sc(Nc3ccccc3)nc2N)cc1	none (no result: PGC1a acetyl inh)
O=C(CCc1nc2ccccc2c(=O)[nH]1)NNC(=O)c1cccc(Cl)c1	GSIS activator 44
Cc1cccc2c3c([nH]c12)[C@H]1CCC(=O)N1CC3	none (no result: GSIS activator, PGC1a acetyl inh, RAD54 branch)
C[n+]1c(-c2ccccc2)cc2c(=Cc3ccc([N+](=O)[O-])cc3)c3ccccc3n21	AF4-AF9 inh 61 (no result: PGC1a acetyl inh, RAD54 branch)
C[C@H](CO)N1C[C@H](C)[C@H](CN(C)C)Oc2c(NC(=O)Nc3cccc4ccccc34)cccc2C1=O	none (no result: RAD54 branch)
CCS(=O)(=O)c1ccc(O)c(NC(=O)COc2ccc(Br)cc2)c1	PGC1a acetyl inh 96.8 (no result: RAD54 branch)
Fc1ccc(/C=N/N2CCCCC2)c(F)c1	PGC1a acetyl inh 66
COc1ccc(C(=O)c2sc(Nc3ccccc3)nc2N)cc1OC	GSIS activator 43
Cc1ccccc1-c1ccc([C@@H]2[C@@H](CO)N3C(=O)CN(C(=O)Nc4ccccc4)C[C@H]23)cc1	none (no result: ERAP1 inh, PGC1a acetyl inh, RAD52 inh, RAD54 branch, AF4-AF9 inh)
O=C(Cn1[nH]c(=O)c2ccccc2c1=O)OCC(=O)c1ccc(F)cc1	GSIS activator 53 (no result: PGC1a acetyl inh, RAD54 branch)
CN(C)S(=O)(=O)c1ccc(C(=O)NCC[N+]2(C)CCCCCC2)o1	ERAP1 inh 41
O=C(Nc1cccc(Cl)c1)N[C@H]1CC[C@@H](CCNC(=O)C2CCOCC2)O[C@H]1CO	none
N#Cc1cccc(-c2ccc([C@@H]3[C@@H]4CN(S(=O)(=O)c5ccc(-c6ccccc6)cc5)C[C@H]3N4)cc2)c1	GSIS activator 556, PGC1a acetyl inh 93 (no result: RAD54 branch)
CCN(Cc1ccccc1)S(=O)(=O)c1ccccc1Br	GSIS activator 41
Cc1cc(C)c2[nH]c(O)c(N=NC(=S)NCC3CCCO3)c2c1 (stereo not drawn)	GSIS activator 69 (no result: ERAP1 inh, RAD52 inh, AF4-AF9 inh)
COc1ccc2c3c([nH]c2c1)[C@@H](CO)N(C)CC31CN(C(=O)c2ccccn2)C1	none (no result: ERAP1 inh, RAD52 inh, RAD54 branch)
CCCOC(=O)Nc1ccc(S(=O)(=O)Nc2ncccn2)cc1	GSIS activator 54
CN(C)CCNC(=O)C(=O)Nc1cc2c3c(c1)CCC(=O)N3CCC2	none
CC1=CC(c2ccccc2)n2nc(NC(=O)CCC(=O)O)nc2N1 (stereo not drawn)	GSIS activator 65 (no result: ERAP1 inh)
O=C(CSc1nc2ncccc2[nH]1)NC1CCCC1	AF4-AF9 inh 40 (no result: PGC1a acetyl inh)
O=C(O)CC(Sc1n[nH]c(=S)s1)C(=O)O (stereo not drawn)	ERAP1 inh 34 (no result: GSIS activator)
C[C@H](CO)N1C[C@H](C)[C@@H](CN(C)S(=O)(=O)c2cn(C)cn2)Oc2c(NC(=O)CCCN(C)C)cccc2C1=O	none (no result: ERAP1 inh, PGC1a acetyl inh, RAD52 inh, RAD54 branch, AF4-AF9 inh)
Cc1cc(C(=O)Nc2cccc(O)c2)c(C)o1	GSIS activator 56.9 (no result: ERAP1 inh, RAD52 inh, AF4-AF9 inh)
O=C1NC(=O)C2(CCCCC2C2CCCCC2)N1 (stereo not drawn)	GSIS activator 62
CCC(=O)N1C[C@@H](C)[C@H](OC)CN(C)C(=O)c2ccc(NC(=O)C3CC3)cc2OC[C@H]1C	none
C[C@@H]1CN([C@@H](C)CO)C(=O)c2cc(NC(=O)Nc3ccccc3)ccc2O[C@@H]1CN(C)C(=O)Nc1ccc2c(c1)OCO2	none (no result: ERAP1 inh, RAD52 inh, RAD54 branch, AF4-AF9 inh)
COc1ccc(-c2ccc(=O)n(CC(=O)Nc3cccc(O)c3)n2)cc1OC	GSIS activator 117 (no result: ERAP1 inh, RAD52 inh, AF4-AF9 inh)
CCOC(=O)N1CCC(NC(=O)c2cc3c(-c4ccccc4F)nn(C)c3s2)CC1	none
CCS(=O)(=O)N1CC(=O)N2[C@@H](CO)[C@H](c3ccc(-c4ccccc4C)cc3)[C@@H]2C1	none (no result: ERAP1 inh, PGC1a acetyl inh, RAD52 inh, RAD54 branch, AF4-AF9 inh)
CC(C)CC#Cc1ccc2c(c1)O[C@@H](CN(C)C(=O)CN(C)C)[C@@H](C)CN([C@@H](C)CO)S2(=O)=O	none
O=C(NN=C1CCCC1)c1cc(-c2ccccc2)n[nH]1	GSIS activator 48.1 (no result: ERAP1 inh, PGC1a acetyl inh, RAD52 inh, RAD54 branch, AF4-AF9 inh)
CC(=O)N(C[C@@H]1[C@@H](c2ccc(C3=CCCC3)cc2)[C@@H](CO)N1CC1CC1)C(C)C	none (no result: PGC1a acetyl inh, RAD54 branch)
